Growth data for 8 molecules are collected here from PubChem BioAssay (NCI).

Test systems include DU-145 prostate; K-562 leukemia; MALME-3M melanoma; MDA-MB-231 breast; RXF 393 renal; SF-268 CNS; SF-295 CNS; SF-539 CNS; UACC-257 melanoma; M14 melanoma; HCT-15 colon; HT29 colon; SNB-75 CNS; U251 CNS; PC-3 prostate; SK-MEL-5 melanoma; UACC-62 melanoma; LOX IMVI melanoma; SK-MEL-28 melanoma; SNB-19 CNS.
Holding throughout (assay): NCI-60 one-dose screen, 48 h (100 = growth as untreated, 0 = no growth, -100 = all killed)
What all share (conditions): 10 µM unless noted

The panel holds about 83,000 compounds, 20% with a hit somewhere; the sample as a whole holds those more often.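 Cell lines were cultured in 96-well plates, exposed to a single compound concentration, and assessed for percent growth 48 hours later.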 Unmarked numbers belong to inactive results. Calls of active or inactive are those of the source. The calls were made as follows: active = growth percent below 10; inactive = the rest.

Turning to `O=C(NCCO)c1cccnc1`, the growth in the test with DU-145 prostate is 109%; in the test with K-562 leukemia, 95.2%; in the test on MALME-3M melanoma it was 105%; with MDA-MB-231 breast, 112%; with RXF 393 renal, 112%; in the test with SF-268 CNS, 100%. In addition, the growth in the test on SF-295 CNS was 101%; in the test on SF-539 CNS, 101%; in the test with UACC-257 melanoma, 87.7%; in the test with M14 melanoma it was 104%; in the test on HCT-15 colon, 113%; in the test on HT29 colon it was 91.5%. The growth is 92.9% in the test with SNB-75 CNS; 92.7% in the test with U251 CNS; 83.4% in the test on PC-3 prostate; 96% in the test with SK-MEL-5 melanoma; 105% in the test with UACC-62 melanoma; 95% in the test with LOX IMVI melanoma. Besides, in the test with SK-MEL-28 melanoma, the growth is 106%.
Take `CCN(CC)CCSC(=O)C(O)(c1ccccc1)C1CCCC1` (stereo not drawn): the growth with DU-145 prostate is 95.6%; with K-562 leukemia it was 96.4%; in the test on MALME-3M melanoma, 116%; with MDA-MB-231 breast, 97.9%; with RXF 393 renal, 82.1%; in the test on SF-268 CNS, 91.3%. Moreover, the growth in the test with SF-295 CNS is 113%; in the test on SF-539 CNS it was 110%; with UACC-257 melanoma, 83.2%; in the test with M14 melanoma, 128%; with HCT-15 colon, 98.6%; with HT29 colon, 114%. For the same molecule, the growth with SNB-75 CNS is 95.2%; with U251 CNS it was 108%; with PC-3 prostate, 96.9%; in the test with SK-MEL-5 melanoma, 117%; in the test with UACC-62 melanoma, 86.9%; in the test with LOX IMVI melanoma, 90.3%. Also, the growth in the test on SK-MEL-28 melanoma was 87%.
For `CC(C)C1=NOC(=O)C1=Cc1cn(-c2cccnc2)nc1-c1ccccc1`, the growth with DU-145 prostate was 104%; with K-562 leukemia, 72.7%; with MALME-3M melanoma, 111%; in the test on MDA-MB-231 breast, 96%; in the test on RXF 393 renal it was 64.8%; in the test on SF-268 CNS, 102%. The growth is 98.1% in the test on SF-295 CNS; 104% in the test with SF-539 CNS; 111% in the test with UACC-257 melanoma; 103% with M14 melanoma; 94.2% in the test on HCT-15 colon; 99.1% with HT29 colon. Moreover, the growth with SNB-75 CNS is 88.4%; with U251 CNS, 83.5%; in the test with SK-MEL-5 melanoma it was 102%; in the test on UACC-62 melanoma, 90.4%; in the test on LOX IMVI melanoma, 80.2%; with SK-MEL-28 melanoma, 112%.
Take `CSc1nc(N)c(N=Nc2ccc(S(=O)(=O)Nc3nnc(C)s3)cc2)c(=O)[nH]1`: the growth was 101% in the test on DU-145 prostate; 138% with K-562 leukemia; 109% in the test with MALME-3M melanoma; 103% with MDA-MB-231 breast; 110% in the test with RXF 393 renal; 101% in the test on SF-268 CNS. Further, the growth was 133% with SF-295 CNS; 109% in the test on SF-539 CNS; 117% with UACC-257 melanoma; 101% with M14 melanoma; 109% in the test with HCT-15 colon; 104% in the test on HT29 colon. Further, the growth in the test on SNB-75 CNS is 107%; with U251 CNS it was 119%; with PC-3 prostate it was 97.5%; in the test on SK-MEL-5 melanoma it was 104%; in the test with UACC-62 melanoma, 94.3%; with LOX IMVI melanoma, 118%. For the same molecule, in the test on SK-MEL-28 melanoma, the growth was 108%.
Turning to `O=C(CCN1CCCCC1)c1ccc(Cl)cc1`, the growth was 106% with DU-145 prostate; 118% in the test with K-562 leukemia; 105% with MALME-3M melanoma; 104% with MDA-MB-231 breast; 113% with RXF 393 renal; 104% in the test on SF-268 CNS. Also, the growth in the test with SF-295 CNS is 94.2%; in the test with SF-539 CNS, 99.9%; in the test on UACC-257 melanoma, 108%; with M14 melanoma, 107%; in the test on HCT-15 colon, 98.5%; in the test on HT29 colon, 104%. Besides, the growth with SNB-75 CNS was 89.1%; with U251 CNS, 107%; in the test with PC-3 prostate, 91.6%; in the test on SK-MEL-5 melanoma, 97.6%; with UACC-62 melanoma, 103%; in the test with SK-MEL-28 melanoma, 108%.
For `CCOC(=O)/C(C#N)=C(\C)CCc1ccccc1`, the growth with DU-145 prostate is 132%; with K-562 leukemia it was 142%; in the test on MALME-3M melanoma it was 96.5%; with MDA-MB-231 breast, 109%; with RXF 393 renal it was 97.3%; in the test with SF-268 CNS it was 120%. In addition, the growth is 114% in the test with SF-295 CNS; 91.8% in the test with SF-539 CNS; 89.4% in the test with UACC-257 melanoma; 92.2% with M14 melanoma; 87.7% in the test with HCT-15 colon; 98.6% in the test with HT29 colon. Besides, the growth in the test on SNB-75 CNS is 52.3%; in the test with U251 CNS, 96.4%; in the test on PC-3 prostate it was 92.7%; with SK-MEL-5 melanoma, 98.4%; in the test with UACC-62 melanoma it was 110%; with LOX IMVI melanoma it was 96.9%. Also, the growth with SK-MEL-28 melanoma was 97.7%.
With `Nc1nc(Nc2ccccc2)c2ncn(Cc3cc4c(cc3Br)OCO4)c2n1`, the growth in the test on DU-145 prostate was 18.2%; in the test with K-562 leukemia, 10.2%; with MALME-3M melanoma it was 74.7%; in the test on MDA-MB-231 breast, -5.1% (active); in the test on RXF 393 renal, 22.9%; in the test with SF-268 CNS, 23.8%. Also, the growth with SF-295 CNS is 14%; in the test on SF-539 CNS, 1.84% (active); with UACC-257 melanoma, 58.3%; in the test on M14 melanoma, 15.7%; in the test on HCT-15 colon, 6.74% (active); with HT29 colon it was -34% (active). Besides, the growth in the test on SNB-19 CNS is 17.3%; with U251 CNS, 3.29% (active); with PC-3 prostate it was 16.2%; with SK-MEL-5 melanoma, -6.17% (active); in the test on UACC-62 melanoma, 33.6%.
For the molecule `C=C(C)C1CCC2(C(=O)O)CCC3(C)C(CCC4C5(C)CCC(OC(=O)NCc6ccccc6)C(C)(C)C5CCC43C)C12` (stereo not drawn), the growth in the test with DU-145 prostate is 56.2%; in the test on K-562 leukemia it was 28.5%; with MALME-3M melanoma it was 72.1%; in the test on MDA-MB-231 breast it was 53.6%; with RXF 393 renal, 60.2%; with SF-268 CNS, 65.4%. Moreover, the growth in the test on SF-295 CNS was 41.9%; in the test with SF-539 CNS, 53.5%; in the test with UACC-257 melanoma, 29.3%; in the test on M14 melanoma, 45.6%; in the test with HCT-15 colon, 40.8%; in the test on HT29 colon it was 43.5%. Besides, the growth was 75.7% in the test on SNB-75 CNS; 40.6% in the test with U251 CNS; 41.2% in the test with PC-3 prostate; 28.4% in the test on SK-MEL-5 melanoma; 33.9% with UACC-62 melanoma; 39.8% in the test with LOX IMVI melanoma. In addition, the growth with SK-MEL-28 melanoma was 61.5%.
